Source: PubChem (National Center for Advancing Translational Sciences (NCATS))
Most compounds without a hit are left out; they make up all but 3% or so of the library.
TrxR1 inh = qHTS Assay for Inhibitors of Mammalian Selenoprotein Thioredoxin Reductase 1 (TrxR1): qHTS | AID 588453, 2011 | 390,000 tested, 1% active | Potency, µM (series often up to 114 µM), usual class: inhibitors | recombinant rTrxR1, NADPH fluorescence consumption, selenite substrate; note: nearly all actives have a fitted effect of over 65% in size
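Rat TrxR1 (90 nM in the dispensed reagent) was pre-reduced with 400 uM NADPH for 5 min at room temperature, then incubated with compound for 15 min. After 400 uM selenite was added, NADPH fluorescence (Ex 340/Em 450 nm) was followed for 8 min.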
A549 viability = Nrf2 qHTS screen for inhibitors: counterscreen for cytotoxicity; A549 ARE-Fluc cells, CellTiter-Fluor viability, 18-24 h; Potency, µM (highest dose often 46 µM), hits mostly inhibitors; 390,000 tested, 0.16% active; AID 504648, 2011
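A549 ARE-Fluc cells in 5% FBS OPTI-MEM, 5000 cells/well, rested 2 h then exposed to compounds in concentration-response for 18-24 h at 37 °C. Viability by CellTiter-Fluor fluorescence (Ex 405/Em 525) after 30 min; luciferase luminescence (BugLite, 15 min, RT) read afterwards.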
Nrf2 inh = Nrf2 qHTS screen for inhibitors; A549 ARE-Fluc reporter, luciferase luminescence, 18-24 h; Potency, µM (titrated, usually from 46 µM), hits mostly inhibitors; 360,000 tested, 2.1% active; note: nearly all actives have a fitted effect of over 60% in size
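Nrf2 function is reported as luminescence of an ARE-controlled luciferase in A549 cells. Compounds were tested at several concentrations, and a CellTiter-Fluor read on the same wells flagged cytotoxicity.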
Nrf2 ARE act = qHTS of Nrf2 Activators; AREc32 ARE-luciferase reporter (MCF7-derived line), luminescence, 24 h; Potency, µM (titrated, usually from 46.1 µM), usual class: activators; 410,000 tested, 0.31% active; AID 624171, 2012; note: nearly all actives have a fitted effect of over 65% in size
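AREc32_Fluc, 1000 cells/well, OPTI-MEM + 5% FBS, o/n 37 deg C 5% CO2; 23 nL cpd by pin tool, 24 hr; Steady-Glo 30 min RT, luminescence.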
GALK inh = qHTS Assay for Inhibitors of Human Galactokinase (GALK). P51570. AID 1868, 2009. Potency, µM (highest dose often 57.5 µM), hits mostly inhibitors. 270,000 tested, 0.007% active. Purified GALK, Kinase-Glo residual ATP luminescence
Target sequence (P51570 whole entry, looked up): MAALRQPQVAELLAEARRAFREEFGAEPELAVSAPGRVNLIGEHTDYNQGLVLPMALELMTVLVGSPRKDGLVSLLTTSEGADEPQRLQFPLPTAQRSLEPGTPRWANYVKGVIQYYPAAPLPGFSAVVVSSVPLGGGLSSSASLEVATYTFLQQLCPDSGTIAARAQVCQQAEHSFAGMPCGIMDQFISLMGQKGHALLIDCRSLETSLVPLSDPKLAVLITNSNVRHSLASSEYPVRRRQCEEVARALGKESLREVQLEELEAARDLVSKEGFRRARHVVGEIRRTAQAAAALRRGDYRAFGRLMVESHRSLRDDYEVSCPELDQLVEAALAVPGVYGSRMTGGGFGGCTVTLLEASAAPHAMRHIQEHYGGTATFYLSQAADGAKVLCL
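Compounds were pin-transferred into ATP buffer (35 uM final), then GALK plus galactose (5 nM, 100 uM final) was added. After 1 h at room temperature, Kinase-Glo Plus was added and luminescence read after 10 min.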
TrxR1 substrate = qHTS Assay for Substrates of Mammalian Selenoprotein Thioredoxin Reductase 1 (TrxR1): qHTS. Thioredoxin reductase 1, cytoplasmic (Rattus norvegicus), O89049. purified TrxR1 substrate turnover, NADPH consumption readout. Potency, µM (top dose mostly 114 µM). 390,000 tested, 0.01% active; note: nearly all actives have a fitted effect of over 50% in size
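Rat TrxR1, dispensed at 90 nM, was prereduced with 400 uM NADPH (final) for 5 min at ~22 deg C, then incubated with compound 15 min before 400 uM selenite. A first-read NADPH fluorescence drop versus no-compound background flagged substrates.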
Hits are given with their value; [ ] = another dose, or the depositor's remark. Calls come from the whole dose curve; as a rule, active = well fitted curve in the direction sought with a large enough effect; inconclusive = small, poorly fitted or top-dose-only effect, or another doubt; inactive = no such curve, though single readings can be large; an effect the other way counts as inactive or inconclusive.

O=c1[nH]c2ccc(S(=O)(=O)N3CCN(S(=O)(=O)c4ccc5c(c4)OCCO5)CC3)cc2[nH]c1=O was read as A549 viability inactive and Nrf2 inh inactive.
COCCCNc1oc(/C=C/c2cc(OC)c(OC)c(OC)c2)nc1C#N was read as TrxR1 inh inconclusive, A549 viability inactive, Nrf2 inh inactive, Nrf2 ARE act inactive and TrxR1 substrate inactive.
Cc1ccc(C(=O)CSc2nnc(CNc3ccc(C)cc3C)n2Cc2ccco2)cc1 was read as TrxR1 inh inactive, A549 viability inconclusive, Nrf2 inh 23.1µM, Nrf2 ARE act inactive, GALK inh inactive and TrxR1 substrate inactive.
`O=c1c2oc3ccccc3c2n(Cc2ccccc2)c(=O)n1Cc1ccc2c(c1)OCO2` gave TrxR1 inh inactive, A549 viability inactive, Nrf2 inh inactive, Nrf2 ARE act inactive and TrxR1 substrate inactive.
C=CCNS(=O)(=O)c1nc(C)c(Cl)c(C)c1C#N was read as TrxR1 inh inactive, A549 viability inactive, Nrf2 inh inactive, Nrf2 ARE act 11µM, GALK inh inactive and TrxR1 substrate inactive.
For Cc1cccc(N2CCN(C(=O)c3ccccc3SCC(=O)N3CCCC3)CC2)c1C the results were TrxR1 inh inactive, A549 viability inconclusive, Nrf2 inh 23µM, Nrf2 ARE act inactive and TrxR1 substrate inactive.
`CC(=O)N1c2ccc(S(=O)(=O)NCC3CCC(C(=O)Nc4ccc(C)c(C)c4)CC3)cc2CC1C` (stereo not given) gave TrxR1 inh inactive, A549 viability inactive, Nrf2 inh 20.6µM, Nrf2 ARE act inactive and TrxR1 substrate inactive.
O=C(CCN1CCC(c2ccccc2)C1)c1ccc2c(c1)OCCO2 (stereo not given) was read as TrxR1 inh 0.282µM, A549 viability inactive, Nrf2 inh inactive, Nrf2 ARE act 8.91µM, GALK inh inactive and TrxR1 substrate inactive.
`COc1ccc(C(=O)CC(=O)c2ccccc2)cc1` gave TrxR1 inh inactive[11.4 µM], A549 viability inactive, Nrf2 inh inconclusive, Nrf2 ARE act inactive and TrxR1 substrate inactive.
Screening O=C(CCN1CCCC1Cc1ccccc1)c1ccc2c(c1)OCCO2 (stereo not given) returned TrxR1 inh 0.316µM, A549 viability inactive, Nrf2 inh inactive, Nrf2 ARE act inactive, GALK inh inactive and TrxR1 substrate inactive.
Screening NS(=O)(=O)C#Cc1ccccc1 returned TrxR1 inh 4.7µM and TrxR1 substrate inactive.
Screening CCOC(=O)c1sc(=S)n(-c2ccc(OC)cc2)c1C returned TrxR1 inh inactive, A549 viability inactive, Nrf2 inh inactive, Nrf2 ARE act inactive, GALK inh inactive and TrxR1 substrate inactive.
For CCc1cccc(C)c1NC(=O)CCCn1c(C)c2cnn(-c3ccccc3)c(=O)c2c1C the results were TrxR1 inh inconclusive, A549 viability inactive, Nrf2 inh inactive, Nrf2 ARE act inactive and TrxR1 substrate inactive.
Screening OC(c1ccc(OCc2ccccc2)cc1)c1nnc(-c2ccccc2)o1 (stereo not given) returned TrxR1 inh inactive, A549 viability inactive, Nrf2 inh 16µM, Nrf2 ARE act inactive, GALK inh inactive and TrxR1 substrate inactive.
Screening Cc1nc(CCNC(=O)C2CCC(=O)N(Cc3cccc(F)c3)C2)sc1C (stereo not given) returned TrxR1 inh inactive, A549 viability inactive, Nrf2 inh inactive, Nrf2 ARE act inactive, GALK inh inactive and TrxR1 substrate inactive.
For CC(=O)c1c(C)[nH]c(C(=O)OCc2cccc(Cl)c2)c1C the results were TrxR1 inh inactive, A549 viability inactive, Nrf2 inh inconclusive, Nrf2 ARE act inactive, GALK inh inactive and TrxR1 substrate inactive.
O=C1ON=C(c2ccccc2)/C1=C/c1ccc(OS(=O)(=O)c2ccccc2)cc1 was read as TrxR1 inh 2.8µM, A549 viability inactive, Nrf2 inh inactive, Nrf2 ARE act inactive, GALK inh inactive and TrxR1 substrate inactive.
COc1ccc(OC)c(C(=O)COC(=O)c2c(OC)cccc2OC)c1 was read as TrxR1 inh inactive, A549 viability inactive, Nrf2 inh inactive, Nrf2 ARE act inactive, GALK inh inactive and TrxR1 substrate inactive.
For CCC(CC)C(=O)Nc1ccc2nc(SCC(=O)N3CCCC3)sc2c1 the results were TrxR1 inh inactive, A549 viability inactive, Nrf2 inh inconclusive, Nrf2 ARE act inactive and TrxR1 substrate inactive.
`CCS(=O)(=O)N1CCc2cc(C(=O)NCc3ccccc3)ccc21` gave TrxR1 inh inactive, A549 viability inactive, Nrf2 inh inactive, Nrf2 ARE act inactive and TrxR1 substrate inactive.
COc1cccc(C(=O)N/N=C/C(Br)=C/c2ccccc2)c1 was read as TrxR1 inh inactive, A549 viability inactive, Nrf2 inh inactive, Nrf2 ARE act inconclusive and TrxR1 substrate inactive.
`O=C(CN1C(=O)CCc2cc(S(=O)(=O)N3CCOCC3)ccc21)Nc1cccc(C(F)(F)F)c1` gave TrxR1 inh inactive, A549 viability inactive, Nrf2 ARE act inactive and TrxR1 substrate inactive.
O=C(CSC1=NCCS1)c1ccc(Cl)cc1 was read as TrxR1 inh inactive, A549 viability inactive, Nrf2 inh 13µM, Nrf2 ARE act inactive, GALK inh inactive and TrxR1 substrate inactive.
Screening O=C(c1cccc(S(=O)(=O)N2CCN(c3ccccc3)CC2)c1)N1CCCC(C(F)(F)F)C1 (stereo not given) returned TrxR1 inh inactive, A549 viability inactive, Nrf2 inh 13µM, Nrf2 ARE act inactive and TrxR1 substrate inactive.
`CS(=O)(=O)N(CC(=O)Nc1ccc(CC#N)cc1)c1ccc(C23CC4CC(CC(C4)C2)C3)cc1` gave TrxR1 inh inactive, A549 viability inconclusive, Nrf2 inh 15µM, Nrf2 ARE act inactive, GALK inh inactive and TrxR1 substrate inactive.
Cc1ccc(CON=C2CCN(c3ncc(C(F)(F)F)cc3Cl)CC2)cc1 was read as TrxR1 inh inactive, A549 viability inactive, Nrf2 inh inactive, Nrf2 ARE act inactive, GALK inh inactive and TrxR1 substrate inactive.
For COCCCNC(=O)c1ccc(Cn2c(SCc3ccc(F)cc3)nc3cccnc32)cc1 the results were TrxR1 inh inactive, A549 viability inactive, Nrf2 inh inconclusive, Nrf2 ARE act inactive and TrxR1 substrate inactive.
